Laboratory results taken from PubChem BioAssay (NCI).
The panel holds about 79,000 compounds, 15% with a hit somewhere; the sample as a whole holds those more often. The source made the active and inactive calls. Cut-off read from the data, not from the text of the source: active = growth inhibition above about 70%; inactive = the rest.

Legend:
[1] = NCI Yeast Anticancer Drug Screen. Data for the rad50 strain (AID 155);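 note: 0% = growth of vehicle-only cultures of the same strain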; settings: S. cerevisiae rad50 strain growth inhibition; at 50.0 µM; active compounds read high
Summary of the method: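 Compounds were tested on a yeast strain with an engineered DNA damage repair alteration; the reported value is growth inhibition normalised to vehicle treatment.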

[2] = NCI Yeast Anticancer Drug Screen. Data for the mec2-1 strain (AID 157); settings: S. cerevisiae mec2-1 strain, at 50.0 µM, active compounds read high
Summary of the method: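 Using mec2-1 yeast: add compound, measure growth, express inhibition versus vehicle-treated cultures.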

[3] = NCI Yeast Anticancer Drug Screen. Data for the sgs1 mgt1 strain (AID 161);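 note: 0% = growth of cultures given vehicle only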; settings: S. cerevisiae sgs1 mgt1 strain, at 50.0 µM, active compounds read high
Summary of the method: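 This yeast growth screen uses a strain with defined DNA-repair lesions; compound-treated growth is compared with vehicle-treated growth.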

[4] = NCI Yeast Anticancer Drug Screen. Data for the cln2 rad14 strain (AID 165);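 note: 0% = growth equal to vehicle treated cultures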; settings: S. cerevisiae cln2 rad14 strain, at 50.0 µM, active compounds read high
Summary of the method: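 Yeast strain cln2 rad14, bearing defects in cell cycle control and DNA repair, serves as the test system; values reflect growth inhibition compared with vehicle.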

[5] = NCI Yeast Anticancer Drug Screen. Data for the bub3 strain (AID 167); settings: S. cerevisiae bub3 mutant strain, at 50.0 µM, active compounds read high
Summary of the method: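 Growth of a checkpoint-deficient yeast mutant is measured after compound exposure. Values represent inhibition relative to vehicle.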

[6] = NCI Yeast Anticancer Drug Screen. Data for the mlh1 rad18 strain (AID 175); settings: S. cerevisiae mlh1 rad18 strain growth inhibition; at 50.0 µM; active compounds read high
Summary of the method: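 Steps: expose repair-defective yeast to compound; measure growth; express inhibition against vehicle-treated controls.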

Measured: growth inhibition

CCN(CC)C(=S)[S][Pb]([CH2]C)([CH2]C)[CH2]C
inactive: [1] 3.5% | [2] 9.25% | [3] 30.2% | [4] 16.9% | [5] -1.35% | [6] 10.2%

CN(C)C(=S)Oc1cc(Cl)c(S(=O)(=O)F)cc1Cl
active: [1] 99.5% | [2] 98.8% | [3] 99.2% | [4] 95.8% | [5] 99.2% | [6] 99%

C=C(C)[C@]12CC(C)C34OC(/C=C\C=C\CCCCCCCCC)(O[C@@H]1[C@@H]3[C@@H]1O[C@]1(CO)[C@@H](O)[C@]1(O)C(=O)C(C)=C[C@@H]41)O2 (stereo partly drawn)
active: [1] 74.4% | [2] 70% | [3] 84.9% | [4] 73% | [5] 73.1%
inactive: [6] 64.2%

CC12CCC3C(CCC4CC(Cl)CCC43C)C1CCC2=O (stereo not drawn)
inactive: [1] 9.95% | [2] 8.5% | [3] 6.25% | [4] -59.4% | [5] -6.1% | [6] -5.05%

[CH3][Sn]1([CH3])[O]CC(COc2cc(Cl)c(Cl)cc2Cl)[O]1 (stereo not drawn)
inactive: [1] -22.4% | [2] 6.65% | [3] 2.95% | [4] 5.35% | [5] -10.1% | [6] 4.5%

NP(=O)(Oc1cccc2c(OP(N)(=O)N(CCCl)CCCl)cccc12)N(CCCl)CCCl (stereo not drawn)
inactive: [1] 6.95% | [2] -3.65% | [3] 8.1% | [4] -29.7% | [5] -3.25% | [6] 16.9%

CC(NC1=NCCO1)c1ccsc1 (stereo not drawn)
inactive: [1] 21.9% | [2] 12.6% | [3] 3.5% | [4] 14.8% | [5] 3.75% | [6] -24.1%

CCCOC(C(=O)OC1CCC2CCC1N2C)(c1ccccc1)c1ccccc1 (stereo not drawn)
inactive: [1] 5.4% | [2] -0.5% | [3] 17.8% | [4] 13.8% | [5] 28.8% | [6] 32.9%

C[As](C)(=S)[As](C)(C)=S
inactive: [2] 50.1% | [3] 65.2% | [4] 27.6% | [5] 66.7% | [6] 69.9%
active: [1] 77.3%

CCN(CC)C(=S)Cl
inactive: [1] -35.4% | [2] -29.4% | [3] -0.5% | [4] -2.15% | [5] 19.1% | [6] -24.5%

CN1CC[CH2][Sn]([Cl])([Cl])[CH2]CC1
inactive: [1] -1.25% | [2] -5.9% | [3] 1.15% | [4] 1.3% | [5] -17.2% | [6] 13%

COc1ccc(C=C(C#N)C#N)cc1OC
inactive: [1] -2.8% | [2] -8.15% | [3] -1.95% | [4] -24.2% | [5] -1.3% | [6] -0.25%

CC(C)C(O)(C(=O)OCC1=CCN2CCC(O)C12)C(C)O (stereo not drawn)
inactive: [1] 2.55% | [2] 0.1% | [3] 25.1% | [4] 9.55% | [5] 12.6% | [6] 8.5%

CN(C)NP(=O)(NN(C)C)c1ccccc1
inactive: [1] -49.9% | [2] -18.1% | [3] -22.4% | [4] -67.8% | [5] -1.6% | [6] -14.4%

CNP1(N(C)C)=NP(NC)(N(C)C)=NP(NC)(N(C)C)=N1 (stereo not drawn)
inactive: [1] -13.9% | [2] 12.9% | [3] -10.6% | [4] -6.85% | [5] 6.6% | [6] 10.4%

Nc1cccc2ccccc12
inactive: [1] 17.1% | [2] -9.95% | [3] 6.65% | [4] -28.9% | [5] 19.2% | [6] 4.4%

CCOC(=O)C1C2(C)NC(=O)C1(Cc1ccccc1)c1cc(C)c(C)cc1O2 (stereo not drawn)
inactive: [1] -0.75% | [2] 16.5% | [3] -11.8% | [4] -6.15% | [5] -3.3% | [6] 3.45%

O=C(Nc1ccccc1)N(C1=NCC(CI)S1)c1ccc(F)cc1F (stereo not drawn)
inactive: [1] 18.3% | [2] 6.75% | [3] -6.95% | [4] 7.7% | [5] 2.95% | [6] -40.1%

CC(=O)Nc1ccc([As](=O)(O)O)cc1[N+](=O)[O-]
inactive: [1] 0.85% | [2] -12.3% | [3] 0.1% | [4] -3.35% | [5] 23.2% | [6] 15.5%

O=C(NC1CC1)C(Cl)Cl
inactive: [1] -0.15% | [2] -25.1% | [3] 5.85% | [4] 11% | [5] -16.4% | [6] -1.15%

NC(=O)C1(Br)CCCCC1
inactive: [1] -11.8% | [2] -18.9% | [3] -10.5% | [4] -7.25% | [5] 8.45% | [6] -3.55%

CNP(=S)(Oc1cc(Cl)c(Cl)cc1Cl)N1CCN(c2ccc(Cl)cc2)CC1 (stereo not drawn)
inactive: [1] -0.5% | [2] 2% | [3] 4.35% | [4] -0.9% | [5] -2.9% | [6] 16.4%

CC(=O)N1CN2CN(C1)CN(C(C)=O)C2
inactive: [1] 0.3% | [2] -8.95% | [3] -5.3% | [4] -26.6% | [5] -9.05% | [6] -5.85%

O=c1oc2ccccc2c(O)c1C(c1ccc2c(c1)OCO2)c1c(O)c2ccccc2oc1=O
inactive: [1] -5.8% | [2] -4.75% | [3] 34.7% | [4] 7% | [5] 3.65% | [6] 28.4%

Cc1cccc(NC2=NCCO2)c1Cl
inactive: [1] -20.4% | [2] -25.8% | [3] -11% | [4] 24.9% | [5] -9.3% | [6] -27.3%

Cc1ccc(S(=O)(=O)OC2CN3CCC2CC3)cc1 (stereo not drawn)
inactive: [1] 62.4% | [2] -2.95% | [3] 42.7% | [4] 26.8% | [5] 38.4% | [6] 51.5%

O=[As](O)(O)CC(Br)CBr (stereo not drawn)
inactive: [1] 5.5% | [2] 12% | [3] 5.95% | [4] -7.3% | [5] 41.1% | [6] -3.4%

CC(=O)[O-].CC(=O)[O-].O=C(N/N=C/c1cc(Cl)cc(Cl)c1O)c1ccncc1.[Cu+2]
inactive: [1] 2.55% | [2] 2.75% | [3] 10.7% | [4] 51.1% | [5] -4.05% | [6] 9.85%

CNCCc1ccc(O)cc1
inactive: [1] -9.2% | [2] -1.85% | [3] -0.75% | [4] -23.3% | [5] 1.35% | [6] -0.65%

O=c1c(O)c(-c2ccccc2)oc2ccccc12
inactive: [1] 12.6% | [2] 14.8% | [3] 35.5% | [4] 15.6% | [5] 42.5% | [6] 34.8%

CC(=O)[CH-]C(C)=O.CC(=O)[CH-]C(C)=O.CC(=O)[CH-]C(C)=O.CCC(=O)O.[Zn+2].[Zn]
inactive: [1] -20.9% | [2] -9.35% | [3] -18.4% | [4] -38% | [5] -0.15% | [6] -26.3%

CN(C)P(=O)(N(C)C)N1CCCCC1
inactive: [1] -6.35% | [2] -10.2% | [3] 0.3% | [4] -22% | [5] -23.6% | [6] -4.3%

S=C=Nc1cccc2ccccc12
inactive: [1] -13.7% | [2] -11.8% | [3] -10.1% | [4] 17.5% | [5] -6.45% | [6] -6.1%

O=[N+]([O-])c1ccc(O)c(C=NCCN=Cc2cc([N+](=O)[O-])ccc2O)c1.[Zn+2]
inactive: [1] 15.4% | [2] 7% | [3] -6.05% | [4] -15.8% | [5] 1.1% | [6] 23.4%

CC(C)C1NC(C(C)C)N2C(C(C)C)N12 (stereo not drawn)
inactive: [1] -0.05% | [2] -17.2% | [3] -14.3% | [4] -24.5% | [5] -2.25% | [6] -1.5%

CN=c1ssc(/N=C(\SC)N(C)C)[n+]1C
inactive: [1] -17.7% | [2] -10.1% | [3] -13.8% | [4] -65.7% | [5] -19.4% | [6] 3.05%

N#CCc1ccccc1.N#CCc1ccccc1.[C-]#[O+].[C-]#[O+].[C-]#[O+].[C-]#[O+].[W]
inactive: [1] -10.9% | [2] -16.2% | [3] -7.1% | [4] -33.2% | [5] -5.05% | [6] -11.3%

CCC(C#N)N1CC1 (stereo not drawn)
inactive: [1] -7.05% | [2] 12.7% | [3] -6.4% | [4] 18.1% | [5] -4.35% | [6] 6%
